# In all, about 360,000 compounds went through this assay and about 10,000 (2.8%) were called active. Roughly 4% stayed inconclusive and do not appear here. The call rests on the fitted dose curve; in most records, active means well fitted inhibition curve with a large enough effect; inconclusive means small, poorly fitted or top-dose-only effect; inactive means flat fitted curve, though single readings scatter. Many of the other results were omitted from the sample, so actives are more common in it than they were.
# Molecular target: Serine/threonine-protein kinase PLK1 (Homo sapiens) (UniProt P53350)
# Test: qHTS for Inhibitors of PLK1-PDB (polo-like kinase 1 - polo-box domain): Primary Screen; further: nearly all actives have a fitted effect of over 65% in size; on max response, negative = inhibition: series mostly up to about 57 µM
# Settings: Plk1 PBD binding of FITC phosphopeptide, fluorescence polarization
# On the % scale 0 is the no-effect control and ±100 the full control effect; potency means the concentration at half of the fitted maximal effect.
# Serine/threonine-protein kinase PLK1 (Homo sapiens), sequence (P53350 whole entry, looked up, the tested form may be a part): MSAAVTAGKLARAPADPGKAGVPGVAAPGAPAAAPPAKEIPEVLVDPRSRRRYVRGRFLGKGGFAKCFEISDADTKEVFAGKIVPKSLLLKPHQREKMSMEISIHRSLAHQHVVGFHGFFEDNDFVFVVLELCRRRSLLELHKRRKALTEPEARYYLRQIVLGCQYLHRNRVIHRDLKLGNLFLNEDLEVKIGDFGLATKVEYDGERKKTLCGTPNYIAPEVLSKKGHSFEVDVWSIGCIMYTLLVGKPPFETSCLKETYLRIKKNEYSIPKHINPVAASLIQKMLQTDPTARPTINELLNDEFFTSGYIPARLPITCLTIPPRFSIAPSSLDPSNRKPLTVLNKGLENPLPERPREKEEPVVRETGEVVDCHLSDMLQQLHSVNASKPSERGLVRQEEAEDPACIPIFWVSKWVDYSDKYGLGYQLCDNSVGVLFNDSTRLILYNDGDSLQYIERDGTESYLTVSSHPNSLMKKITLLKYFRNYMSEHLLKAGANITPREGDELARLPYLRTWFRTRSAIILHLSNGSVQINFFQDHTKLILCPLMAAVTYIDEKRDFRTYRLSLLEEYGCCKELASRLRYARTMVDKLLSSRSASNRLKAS
Structure (SMILES),"max response, negative = inhibition",Potency
CCNC(=O)C1(C)CCCN1C(=O)c1ccc(N(C)C)cc1 (stereo not given),-10.7% (inactive),
Cc1csc(SCC(=O)Nc2ccc(C)c(S(=O)(=O)N(C)C)c2)n1,-2.14% (inactive),
CCCCN(C(C)=O)c1ccc2c(c1)C1CC2CCN1Cc1ccccc1 (stereo not given),-11% (inactive),
COc1ccc(C(=O)Nc2c(Cl)cc(Cl)cc2C(=O)N2CCC(C)CC2)cc1,-14.4% (inactive),
Cc1cccc(C)c1-n1nnnc1C(CCc1ccccc1)N1CCN(C/C=C/c2ccccc2)CC1 (stereo not given),-10.6% (inactive),
COc1ccc(C(=O)NNC(=O)c2cc(C)[nH]n2)cc1,-5.72% (inactive),
CCNC(=O)C1(C)CCN(Cc2ccc(C(=O)OCC)o2)C1 (stereo not given),3.81% (inactive),
COc1ccc(NC(=O)c2sc(=O)n(Cc3ccc(S(=O)(=O)N(C)C)cc3)c2C)cc1,-0.145% (inactive),
Cc1cccc(OCC(O)Cn2c(N3CCCCC3)nc3c2c(=O)[nH]c(=O)n3C)c1 (stereo not given),-3.66% (inactive),
O=C(Cc1ccc(Br)cc1)N1CCN(c2ccccn2)CC1,,29.9 µM (active)
Cc1ccc(NC(=O)C(=O)NCC2CCN(C(=O)c3cccc([N+](=O)[O-])c3)CC2)cc1,,29.9 µM (active)
COC(=O)C[C@@H]1C=C[C@@H](NS(=O)(=O)c2cccc(OC)c2)[C@@H](CO)O1,-1.82% (inactive),
Cc1cc(C(=O)CC#N)c(C)n1CC(F)(F)F,-1.11% (inactive),
CC(=O)OC(COc1ccc(F)cc1)Cn1cnc2ccccc21 (stereo not given),,37.7 µM (active)
Cc1cccc(NC(=O)c2nc(S(=O)(=O)Cc3ccccc3)ncc2Cl)c1,,8.44 µM (active)
N#Cc1ccc(C(C(=O)NCc2ccccc2)n2c(=O)c(-c3ccco3)nc3ccccc32)cc1 (stereo not given),-22.3% (inactive),
N#CC1(Nc2ccc3c4c(cccc24)CC3)CCCCC1,-12.6% (inactive),
CN1C(=O)c2cccc3c(N)ccc(c23)C1=O,,3.36 µM (active)
C=CCOc1cccc(C2C(C(=O)c3ccc(C)o3)=C(O)C(=O)N2CCN2CCOCC2)c1 (stereo not given),-19.4% (inactive),
Cc1cccc(CN2CCN(C3CN(Cc4cn(Cc5cc(C)cc(C)c5)nn4)S(=O)(=O)C3)CC2)c1 (stereo not given),-3.6% (inactive),
CC(=O)Nc1ccc(C=CC(=O)c2ccc([N+](=O)[O-])cc2)cc1,-8.08% (inactive),
COc1c(C(=O)N2CCCC2)ccc2ccccc12,-0.934% (inactive),
COC(=O)Cc1c(-c2[nH]c3ccccc3c2CC(=O)OC)[nH]c2ccccc12,0.279% (inactive),

Structure (SMILES),"max response, negative = inhibition",Potency
CCn1c(CC(=O)Nc2ccccc2)nnc1SCC(=O)N1CCOCC1,-0.409% (inactive),
CC(C)CC1C(=O)N(Cc2cn(Cc3ccco3)nn2)CCS(=O)(=O)N1Cc1ccc(-c2ccc(Cl)c(Cl)c2)cc1 (stereo not given),-13.6% (inactive),
C/C(COc1ccccc1)=N\NC(=O)c1nnn(-c2nonc2N)c1-c1ccc(C)cc1,-7.46% (inactive),
COCc1c(N)c(C)nc(Cl)c1C#N,,18.9 µM (active)
O=S1(=O)CC(N2CCSCC2)CN1Cc1cn(Cc2cccc(Cl)c2)nn1 (stereo not given),1.2% (inactive),
O=C(NCCS(=O)(=O)N1CCN(c2ccccc2)CC1)c1ccco1,-3.4% (inactive),
CCC(C(=O)Nc1c(C)cccc1C)n1c(-c2cc(C)cs2)nc2ccccc21 (stereo not given),-9.18% (inactive),
CCOC(=O)c1cc2n(c1N)-c1ccccc1C2=O,,2.67 µM (active)
CCCCCNC(=O)C(c1ccc(OC)cc1)n1c(=O)c(-c2ccccc2)nc2ccccc21 (stereo not given),-10.5% (inactive),
COC(=O)[C@@]1(Cc2ccc(OC)cc2)[C@H]2c3cc(C(=O)N4CCCC4)n(Cc4ccc(OC(F)(F)F)cc4)c3C[C@H]2CN1C(=O)c1ccccc1,4.68% (inactive),
O=c1cnnc(Nc2ccccc2)[nH]1,-9.72% (inactive),
COC(=O)c1ccccc1N=NNc1ccc([N+](=O)[O-])cc1,0.193% (inactive),
COc1ccc2cc1Oc1ccc(cc1)C[C@H]1c3cc(c(OC)cc3CCN1C)Oc1c(O)c(OC)cc3c1[C@H](C2)N(C)CC3,-6.01% (inactive),
O=C(CSc1ccccc1)Nc1cccc(S(=O)(=O)N2CCOCC2)c1,,23.8 µM (active)
COCCNC(=O)C1CCCN(Cc2ccccc2Cl)CC1 (stereo not given),-4.77% (inactive),
CCCCCCn1c(SCC(=O)c2ccccc2)nc2c1c(=O)[nH]c(=O)n2C,-19.2% (inactive),
Cc1ccc(C(=O)Nc2nc(N)n(-c3ccccc3)n2)cc1,-8.25% (inactive),
Cc1nc2ccccn2c(=O)c1NC(=O)c1ccc(Br)o1,-0.655% (inactive),
CN(CCO)C(=O)c1nc[nH]c1C(=O)N(C)Cc1ccccc1,-6.79% (inactive),
Cc1ccc(C(=O)N2CCCC2)c(F)c1F,,21.2 µM (active)
COc1cccc(-c2cnc(C(O)c3ccccc3OC)[nH]2)c1 (stereo not given),-12.1% (inactive),
Cc1ccc2cccc([N+](=O)[O-])c2n1,2.99% (inactive),
